Assay results taken from PubChem BioAssay AID729 (The Scripps Research Institute Molecular Screening Center, 2007).
About 450 (0.46%) of roughly 97,000 compounds were called active. Shown is part of a subset that was picked to be rich in actives. Values without a mark were called inactive. Rule as the data show it: active = activation above about 16%; inactive = the rest.

molecular target: Sphingosine 1-phosphate receptor 2 (Homo sapiens) (UniProt O95136); assay: activation of human S1P2 receptor – cell-based, primary screen (AID 729); conditions: S1P2-expressing cell line, agonist reporter read-out; at 4.5 µM; stronger effect = higher value;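 also: 0% = vehicle low control and 100% = maximal reference agonist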
Sequence (O95136 whole entry, looked up): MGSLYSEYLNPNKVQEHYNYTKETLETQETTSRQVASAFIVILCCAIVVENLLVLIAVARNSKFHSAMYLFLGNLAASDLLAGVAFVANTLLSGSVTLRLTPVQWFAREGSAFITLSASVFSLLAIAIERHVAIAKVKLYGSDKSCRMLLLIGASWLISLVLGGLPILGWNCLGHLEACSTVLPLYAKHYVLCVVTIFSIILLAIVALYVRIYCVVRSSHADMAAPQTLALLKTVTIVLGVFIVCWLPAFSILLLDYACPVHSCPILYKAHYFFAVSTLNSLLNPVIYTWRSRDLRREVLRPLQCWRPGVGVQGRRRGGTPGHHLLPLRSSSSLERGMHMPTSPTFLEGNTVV

Row | Compound | activation
1 | COc1ccc(C(=O)/C=C/Nc2ccccn2)cc1 | 1.74%
2 | CCOc1ccccc1NC(=O)c1cccnc1 | -2.14%
3 | COC(=O)c1ccccc1Oc1c(F)c(F)nc(N2CCOCC2)c1F | -3.44%
4 | COc1ccccc1CCNC(=O)c1cnccn1 | -1.07%
5 | O=C(Cc1ncc(C(F)(F)F)cc1Cl)Nc1cccc(Br)c1 | -3.95%
6 | CCn1c(SCC(=O)c2ccc3ccccc3c2)nnc1-c1cccs1 | -3.98%
7 | COc1ccccc1C(c1nnnn1C(C)(C)C)N1CCN(Cc2ccccc2)CC1 (stereo unspecified) | -7.69%
8 | CCc1c(O)cc2n(c1=O)-c1ccccc1C2(C)C | -1.15%
9 | O=C(NC1CCCCC1)c1cc([N+](=O)[O-])ccc1N1CCOCC1 | -3.96%
10 | CC(C)n1c(-c2cccs2)nc2ccccc21 | -0.76%
11 | OC(C#CCN1CCOCC1)(c1ccccc1)C1CCCCC1 (stereo unspecified) | -4.7%
12 | CCCC1(C(=O)OCC)NC(c2ccc(N(C)C)cc2)C2C(=O)N(c3ccc4c(c3)OCCO4)C(=O)C21 (stereo unspecified) | -0.77%
13 | COc1ccc2c(c1OC)C(=O)N(c1ncn[nH]1)C2 | 16.5% (active)
14 | CCn1c(=N)c(S(=O)(=O)c2ccc(F)cc2)cc2c(=O)n3ccccc3nc21 | 34.3% (active)
15 | CCOC(=O)c1cc(C#N)c(N2CCCCC2)nc1-c1ccccc1 | -3.1%
16 | CNC(=O)c1csc(-c2ccccc2)n1 | -5.56%
17 | CNc1nc(SC)nc(N(C#N)CC(=O)OC)n1 | -6.48%
18 | CCOc1ccccc1N(CC(=O)Nc1ccccc1C(=O)OC)S(C)(=O)=O | -7.41%
19 | Cc1cccc(C)c1NC1=NC(=S)N(c2ccc(N(C)C)cc2)C1(C)C | -9.2%
20 | CC(C)C(C)NC(=O)COc1ncnc2ccccc12 (stereo unspecified) | -3.57%
21 | Cc1nnc(SC(C)C(=O)Nc2ccc(S(=O)(=O)NC3CCCCC3)cc2)s1 (stereo unspecified) | -4.5%
22 | Cc1ccc(-n2cc3ccc([N+](=O)[O-])cc3n2)cc1 | -0.28%
23 | Cc1ccc(C2C(C#N)C(C#N)N3CCCN23)cc1 (stereo unspecified) | -4.89%
24 | CCCCCOC(=O)C1=C(C)Nc2nnnn2C1c1ccc(OC)c(OC)c1OC (stereo unspecified) | -4.69%
25 | CCn1cc(C(=O)NCc2ccc3c(c2)OCO3)c2cc(OC)c(OC)cc2c1=O | 14.1%
26 | O=[N+]([O-])c1ccc(Oc2ccc(F)cc2Br)c2ccncc12 | -12.3%
